Shown are actives, neighbours in structure and some others; about 3% of the full set was active somewhere.
Nrf2 activator: Nrf2 pathway activation; AREc32 ARE-luciferase reporter (MCF7-derived line), luminescence, 24 h; Potency, µM (doses to about 46.1 µM), inactives show at the top dose activation, most hits filed as activators; 410,000 compounds, 0.31% hits; AID 624171; also: % of control where 0% means no effect; nearly all actives have a fitted effect of over 65% in size
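Nrf2 activation is followed as ARE-luciferase induction in the AREc32 line after one day of compound treatment; luminescence is read with Steady-Glo.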
TrxR1 substrate: rat thioredoxin reductase 1 substrate activity; O89049; Potency, µM (series often up to 114 µM), for inactives: at the highest dose activity change, negative = substrate turnover; AID 588456; purified TrxR1 substrate turnover, NADPH consumption readout; 390,000 compounds, 0.01% hits; also: % is scaled to controls: 0 for no effect and ±100 for the full control effect; nearly all actives have a fitted effect of over 50% in size
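Rat TrxR1, dispensed at 90 nM, was prereduced with 400 uM NADPH (final) for 5 min at ~22 deg C, then incubated with compound 15 min before 400 uM selenite. A first-read NADPH fluorescence drop versus no-compound background flagged substrates.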
rTrxR1 inhibitor: inhibitors of rat thioredoxin reductase 1 | recombinant rTrxR1, NADPH fluorescence consumption, selenite substrate | Potency, µM (top dose mostly 114 µM), inactives show at the top dose activity change, negative = inhibition, actives largely listed as inhibitors | 390,000 compounds, 1% hits | AID 588453; also: % is scaled to controls: 0 for no effect and ±100 for the full control effect; nearly all actives have a fitted effect of over 65% in size
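Rat TrxR1 (90 nM in the dispensed reagent) was pre-reduced with 400 uM NADPH for 5 min at room temperature, then incubated with compound for 15 min. After 400 uM selenite was added, NADPH fluorescence (Ex 340/Em 450 nm) was followed for 8 min.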
A549 tox: A549 cytotoxicity, counter-screen for Nrf2 inhibitors; A549 ARE-Fluc cells, CellTiter-Fluor viability, 18-24 h; AID 504648; Potency, µM (highest dose often 46 µM), inactives show at the top dose activity change, negative = cytotoxicity, most hits filed as inhibitors; 390,000 compounds, 0.16% hits; also: % is scaled to controls: 0 for no effect and ±100 for the full control effect
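A549 ARE_Fluc cells in 5% FBS OPTI-MEM were exposed to compounds in concentration-response for 18-24 h at 37 deg C. Viability was read by CellTiter-Fluor fluorescence (Ex 405/Em 525) after 30 min, before the luciferase read.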
Nrf2 inh: blocks Nrf2 signaling; Potency, µM (highest dose often 46 µM), for the others: at the highest dose activity change, negative = inhibition, usual class: inhibitors; 360,000 compounds, 2.1% hits; A549 ARE-Fluc reporter, luciferase luminescence, 18-24 h; also: % is scaled to controls: 0 for no effect and ±100 for the full control effect; nearly all actives have a fitted effect of over 60% in size
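Cells were seeded and rested 2 h, then exposed to compounds for 18-24 h. CellTiter-Fluor was read first as a viability measure. BugLite was added 15 min before the final luminescent read of ARE-luciferase activity in A549 cells.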
GALK inh: galactokinase (human) inhibition. 270,000 compounds, 0.007% hits. Potency, µM (doses to about 57.5 µM), for the others: top-dose activity change, negative = inhibition, most hits filed as inhibitors. AID 1868. Purified GALK, Kinase-Glo residual ATP luminescence; also: % is scaled to controls: 0 for no effect and ±100 for the full control effect
Target sequence (P51570 whole entry, looked up): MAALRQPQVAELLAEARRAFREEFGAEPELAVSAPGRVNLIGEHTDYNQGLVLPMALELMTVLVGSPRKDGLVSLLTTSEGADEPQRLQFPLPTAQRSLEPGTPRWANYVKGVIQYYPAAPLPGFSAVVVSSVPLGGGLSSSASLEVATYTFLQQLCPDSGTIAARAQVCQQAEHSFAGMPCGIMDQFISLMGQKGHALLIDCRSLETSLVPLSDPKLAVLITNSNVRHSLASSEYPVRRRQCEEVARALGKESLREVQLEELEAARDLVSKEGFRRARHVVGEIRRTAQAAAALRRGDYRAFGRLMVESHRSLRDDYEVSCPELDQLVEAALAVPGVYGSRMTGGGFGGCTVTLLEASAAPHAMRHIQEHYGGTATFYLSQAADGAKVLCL
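5 nM enzyme, 35 uM ATP, 100 uM galactose, 20 mM HEPES pH8.0, 5 mM MgCl2; 1 h RT; residual ATP by Kinase-Glo Plus luminescence, qHTS format.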
* = called active by the depositor; ? = inconclusive; . = no result given; [ ] = another dose, or the depositor's remark. Calls follow the shape of the dose curve; as a rule, active = well fitted curve in the direction sought with a large enough effect; inconclusive = small, poorly fitted or top-dose-only effect, or another doubt; inactive = no such curve, though single readings can be large; an effect the other way counts as inactive or inconclusive. Potency is read from the fitted curve at half-maximal effect.

SMILES	Nrf2 activator	TrxR1 substrate	rTrxR1 inhibitor	A549 tox	Nrf2 inh	GALK inh
CS(=O)(=O)c1ncc(Cl)c(C(=O)N2CCN(c3cccc(Cl)c3)CC2)n1	-5.6%	1.0%	0.891µM*	18.4µM*	7.31µM*	.
CCN(CC)Cc1cc(C(C)=O)ccc1OCC(C)C	0.7%	-5.1%	35.5µM*	-9.9%	-15.5%	5.2%
O=C(/C=C/c1ccoc1)c1ccccc1O	0.3%	4.5%	6.6%	-0.1%	?	1.9%
COc1ccc(-c2nc(CSc3nnc(C)n4c3cc3occc34)c(C)o2)cc1OC	-0.2%	-1.7%	-10.0%	-6.8%	3.1%	.
CC1(C)c2ssc(=S)c2-c2ccccc2N1C(=O)CSC1=NCCS1	3.3%	-8.1%	-0.9%	-14.3%	14.6µM*	-2.0%
CCN(CC)S(=O)(=O)c1cccc(C(=O)N/N=C(\C)c2ccc(O)cc2O)c1	-0.6%	-1.6%[57.1 µM]	19.6%[57.1 µM]	?	10.3µM*	1.9%
CCN(CCCNC(=O)c1cc2cc3cc(OC)ccc3nc2s1)c1cccc(C)c1	1.2%	-7.3%	2.0%	-13.1%	25.9µM*	.
CCn1c(=O)sc2cc(NS(=O)(=O)c3ccc(C)cc3)ccc21	9.2%	-5.6%	8.0%	0.3%	18.4µM*	.
CNc1sc(C(=O)c2ccccc2F)c(N)c1-c1nc2ccccc2s1	10µM*	-2.0%	-11.4%	-14.6%	?	-2.0%
CCOC(=O)C1CCC(CN(Cc2ccc(OC)cc2)S(=O)(=O)c2ccc(C)cc2)CC1 (configuration not stated)	3.5%	-7.8%[57.1 µM]	3.6%[57.1 µM]	7.2%	.	.
Nc1cc(S(=O)(=O)Nc2ccc(Cl)cc2)ccc1N1CCOCC1	0.4%	-3.0%	-5.5%	-9.4%	16.4µM*	3.5%
Oc1cccc2ccc(/C=C/c3ccccc3Cl)nc12	?	-3.0%[57.1 µM]	-5.9%[57.1 µM]	11.7%	27.7%	-1.8%
O=C(N/N=C/c1ccc(N2CCOCC2)o1)c1ccccc1[N+](=O)[O-]	-0.8%	-18.1%	8.91µM*	-1.6%	5.5%	1.8%
CC(C)NC(=O)c1ccc(CN2CCC(Cc3ccccc3)CC2)cc1	-0.5%	-2.3%	24.1%	0.1%	-7.1%	2.4%
O=C(COC(=O)c1c[nH]c2ccccc12)Nc1ccccc1	1.7%	6.3%[57.1 µM]	9.6%[57.1 µM]	-0.5%	22.4%	.
c1ccc(CNCc2nnc(-c3cc4ccccc4[nH]3)s2)cc1	.	.	.	-1.6%	?	.
CCCCOC(=O)c1cccc(NC(=O)/C=C/c2ccccc2Cl)c1	-1.8%	-6.8%	10.0%	-0.6%	20.6µM*	.
COc1ccc(-c2ccc(OC)c(C3C4C=CCCC4(C)C(=O)N3Cc3ccccc3)c2)cc1OC (configuration not stated)	.	18.4%[57.1 µM]	0.9%	?	?	.
CCC(CC)C(=O)Nc1c(C(=O)N2CCN(c3ccccc3F)CC2)oc2ccccc12	3.0%	-10.4%	6.0%	-15.8%	?	.
COc1ccc([S+](=O)([O-])N2CCN([S+](=O)([O-])c3ccc4c(c3)OCCO4)CC2)c(OC)c1	.	.	.	1.0%	-8.4%	.
CCc1ccc(NC(=O)c2cnn3c(C)cc(C)nc23)cc1	.	.	.	14.2%	?	.
O=C(CCS(=O)(=O)c1ccc(Br)s1)Nc1cc(C(F)(F)F)cc(C(F)(F)F)c1	-3.1%	-14.1%	3.7%	?	23.1µM*	.
CCOC(=O)c1cc(-c2ccc(C)cc2)n(CCC(=O)Nc2ccc(C(C)C)cc2)c1C	0.2%	1.5%	30.1%	-17.0%	?	.
COc1ccc[n+](CC(=O)c2ccc(F)cc2)c1	.	-2.3%	14.2%	.	.	.
O=C(CCOc1ccccc1)N(Cc1cccnc1)c1nc2ccc(F)cc2s1	4.1%	3.3%[57.1 µM]	7.08µM*	-2.2%	.	.
SMILES	Nrf2 activator	TrxR1 substrate	rTrxR1 inhibitor	A549 tox	Nrf2 inh	GALK inh
COC(=O)c1sc(N)c(C(=O)OC)c1Cn1ncc(Cl)c(Cl)c1=O	?	0.5%[57.1 µM]	2.51µM*	0.5%	0.9%	-0.6%
CCOc1ccc2nc(NC(=O)c3cc(=O)c4cc(C)cc(C)c4o3)sc2c1	1.3%	4.1%	21.7%	3.0%	6.9%	.
CCNC(=O)C1(C)CCCN(C(=O)c2cc(-c3ccccc3)cs2)C1 (configuration not stated)	0.1%	.	.	.	.	.
CNc1nc2c(c(=O)n(C)c(=O)n2C)n1Cc1ccccc1	0.7%	1.4%	10.5%	-15.5%	7.31µM*	0.0%
CC1CCc2c(sc3nnn(Cc4ccc(F)cc4)c(=O)c23)C1 (configuration not stated)	-0.4%	-2.8%	16.5%	-3.5%	?	.
COC(=O)c1c(NC(=O)c2nc(SC)ncc2Cl)sc2c1CCCC2	-0.5%	7.1%	36.4%	0.7%	17.3%	.
Cc1cnc(Nc2nc3ccccc3o2)nc1C(=O)Nc1cccc(C(F)(F)F)c1	6.7%	-4.5%	-6.5%	?	16.4µM*	2.3%
CCCCN(CCCN)c1ccc(Br)cn1	.	-0.4%	-6.3%	4.4%	3.2%	.
COc1ccc2cc(CN(CCO)C(=O)c3ccc(Br)cc3)c(=O)[nH]c2c1	0.8%	0.5%	-12.9%	-13.0%	20.6µM*	-0.6%
